Experimental data published in PubChem BioAssay (NCI).
Where “and” joins values, the source holds several entries; their conditions need not be identical. Identical values can stand only once. This is part of a sample that, as a whole, favours compounds with a hit. Of some 83,000 tested, about 20% had one in any assay.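 Assay: single dose, 48 h. Readout: percent growth (0 = no net growth; negative = cell death). Active: <10.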 Calls of active or inactive are those of the source.

Key:
Assay in all cases: NCI-60 one-dose screen, 48 h (100 = growth as untreated, 0 = no growth, -100 = all killed)
Conditions in all cases: 10 µM unless noted
NCI-H23 lung = test system: NCI-H23 lung
NCI-H226 lung = test system: NCI-H226 lung
NCI-H322M lung = test system: NCI-H322M lung
HOP-62 NSCLC = test system: HOP-62 NSCLC
NCI-H460 lung = test system: NCI-H460 lung
HOP-92 NSCLC = test system: HOP-92 NSCLC
NCI-H522 lung = test system: NCI-H522 lung
A549/ATCC NSCLC = test system: A549/ATCC NSCLC
786-0 renal = test system: 786-0 renal
COLO 205 colon = test system: COLO 205 colon
DU-145 prostate = test system: DU-145 prostate
K-562 leukemia = test system: K-562 leukemia
MALME-3M melanoma = test system: MALME-3M melanoma
MDA-MB-231 breast = test system: MDA-MB-231 breast
RXF 393 renal = test system: RXF 393 renal
SF-268 CNS = test system: SF-268 CNS
SF-295 CNS = test system: SF-295 CNS
SF-539 CNS = test system: SF-539 CNS
UACC-257 melanoma = test system: UACC-257 melanoma
M14 melanoma = test system: M14 melanoma

SMILES | growth (NCI-H23 lung) | growth (NCI-H226 lung) | growth (NCI-H322M lung) | growth (HOP-62 NSCLC) | growth (NCI-H460 lung) | growth (HOP-92 NSCLC) | growth (NCI-H522 lung) | growth (A549/ATCC NSCLC) | growth (786-0 renal) | growth (COLO 205 colon) | growth (DU-145 prostate) | growth (K-562 leukemia) | growth (MALME-3M melanoma) | growth (MDA-MB-231 breast) | growth (RXF 393 renal) | growth (SF-268 CNS) | growth (SF-295 CNS) | growth (SF-539 CNS) | growth (UACC-257 melanoma) | growth (M14 melanoma)
C/C=C(\C)C(=O)N[C@H]1CC[C@]2(C)C3CC[C@@]4(C)C(CC[C@@H]4C(C)N(C)C)C3CCC2[C@H]1OC(C)=O (stereo not given in full) | -8.02% (active) | -2.69% (active) | -48.5% (active) | -60% (active) | -86.4% (active) | -49.4% (active) | 6.83% (active) | -17.8% (active) | -88.8% (active) | -90.7% (active) | 4.99% (active) | 18% (inactive) | -68.6% (active) | -32.3% (active) | -61.5% (active) | -84.6% (active) | -66.9% (active) | -95.7% (active) | -51.3% (active) | -64.1% (active)
CCNC(=S)n1nc(SC)c(C(=O)OCC)c1N | 93.3% (inactive) | 91.9% (inactive) | 91.8% (inactive) | 86.7% (inactive) | 106% (inactive) | 110% (inactive) | 89.9% (inactive) | 107% (inactive) | 98.6% (inactive) | 107% (inactive) | 102% (inactive) | 85.5% (inactive) | 106% (inactive) | 92.5% (inactive) | 107% (inactive) | 92% (inactive) | 98.1% (inactive) | 93.1% (inactive) | 120% (inactive) | 107% (inactive)
CCCCCCCCCCCCCCCC(=O)O[C@@H]1[C@@H](O)[C@@H](O)C([C@H](NC(=O)[C@@H]2C[C@@H](CCC)CN2C)[C@H](C)Cl)O[C@@H]1SC (stereo not given in full) | 102% (inactive) | 91.2% (inactive) | 97.8% (inactive) | 101% (inactive) | 110% (inactive) | 118% (inactive) | 130% (inactive) | 102% (inactive) | 91.8% (inactive) | 103% (inactive) | 114% (inactive) | 100% (inactive) | 87.1% (inactive) | 110% (inactive) | 106% (inactive) | 105% (inactive) | 104% (inactive) | 92% (inactive) | 105% (inactive) | 98.9% (inactive)
COc1cc(C(=O)c2ccccc2C(=O)O)c(OC)c2c1CCCC2 | 98.2% (inactive) and 94.4% (inactive) | 108% (inactive) | 108% (inactive) and 101% (inactive) | 106% (inactive) | 103% (inactive) and 107% (inactive) | 95.8% (inactive) | 106% (inactive) and 145% (inactive) | 97.5% (inactive) and 101% (inactive) | 94.2% (inactive) and 97.6% (inactive) | 114% (inactive) and 108% (inactive) | 99% (inactive) and 106% (inactive) | 85.7% (inactive) and 84.7% (inactive) | 90.5% (inactive) and 97.3% (inactive) | 87.8% (inactive) and 101% (inactive) | 107% (inactive) and 100% (inactive) | 92.5% (inactive) and 101% (inactive) | 97% (inactive) and 102% (inactive) | 97.3% (inactive) and 103% (inactive) | 95.9% (inactive) and 99.5% (inactive) | 94.4% (inactive) and 97.6% (inactive)
CCOC(=O)C1=C(C)NC(=O)NC1c1c(Cl)n(-c2ccccc2)c2ccccc12 (stereo not given) | 74.7% (inactive) | 86.5% (inactive) | 80.5% (inactive) | 86.7% (inactive) | 96.1% (inactive) | 59.5% (inactive) | 66% (inactive) | 88.2% (inactive) | 83.1% (inactive) | 107% (inactive) | 85.7% (inactive) | 43.4% (inactive) | 86.2% (inactive) | 81.5% (inactive) | 55.6% (inactive) | 86.7% (inactive) | 85.5% (inactive) | 87.9% (inactive) | 88.3% (inactive) | 86.5% (inactive)
O=S(=O)(Nc1cc(Sc2cccc3cccnc23)c(O)c2ccccc12)c1ccc(F)cc1 | 17.7% (inactive) | 44.3% (inactive) | 31.7% (inactive) | 44.7% (inactive) | 4.76% (active) | 4.76% (active) | -48.7% (active) | 11.9% (inactive) | 2.18% (active) | -64.6% (active) | -25.4% (active) | -20.1% (active) | -14% (active) | 19.6% (inactive) | -5.08% (active) | 8.15% (active) | 22.1% (inactive) | -15.6% (active) | -24.8% (active) | -42.8% (active)
Cc1ccc2[nH]c(=S)[nH]c(=O)c2c1 | 100% (inactive) | 102% (inactive) | 102% (inactive) | 99.4% (inactive) | 106% (inactive) | 93.4% (inactive) | 94.7% (inactive) | 98.9% (inactive) | 94.9% (inactive) | 117% (inactive) | 109% (inactive) | 97.1% (inactive) | 102% (inactive) | 109% (inactive) | 104% (inactive) | 100% (inactive) | 104% (inactive) | 99.7% (inactive) | 101% (inactive) | 101% (inactive)
CC1(C)C(N)=Nc2cc(OCCCN3Cc4ccc(OCCc5cn(CC(=O)N6CCC(CCN7CCCC7)CC6)nn5)cc4C3)c(OCC3CC3)cc21 | 98.2% (inactive) | 108% (inactive) | 102% (inactive) | 95.4% (inactive) | 105% (inactive) | 81.3% (inactive) | 101% (inactive) | 100% (inactive) | 99.6% (inactive) | 108% (inactive) | 111% (inactive) | 88% (inactive) | 106% (inactive) | 112% (inactive) | 113% (inactive) | 86% (inactive) | 100% (inactive) | 97% (inactive) | 112% (inactive) | 108% (inactive)
Cc1ccc(NC(=O)c2ccc(CN3CCN(C)CC3)cc2)cc1Nc1nccc(-c2cccnc2)n1 | 82.9% (inactive) and 76.2% (inactive) | 89.4% (inactive) and 78.2% (inactive) | 104% (inactive) | 84.9% (inactive) | 96.8% (inactive) and 83.9% (inactive) | 56.3% (inactive) and 66.4% (inactive) | 51.2% (inactive) | 96.2% (inactive) and 62.2% (inactive) | 95% (inactive) and 88.6% (inactive) | 101% (inactive) and 78.3% (inactive) | 85.6% (inactive) and 88.2% (inactive) | 2.02% (active) | 114% (inactive) and 79.6% (inactive) | 88.8% (inactive) and 81.3% (inactive) | 94.3% (inactive) and 69.3% (inactive) | 104% (inactive) and 74.5% (inactive) | 84.9% (inactive) and 66.4% (inactive) | 75.5% (inactive) and 38.2% (inactive) | 97.2% (inactive) and 29.6% (inactive) | 113% (inactive) and 82.7% (inactive)
CCN(c1cc(-c2ccc(CN3CCC(/C=C/S(=O)(=O)c4ccccc4)CC3)cc2)cc(C(=O)NCc2c(C)cc(C)[nH]c2=O)c1C)C1CCOCC1 | 81.4% (inactive) | 78.3% (inactive) | 85.1% (inactive) | 82.8% (inactive) | 83.8% (inactive) | 24.3% (inactive) | 77.7% (inactive) | 66.1% (inactive) | 71.1% (inactive) | 99.8% (inactive) | 78.9% (inactive) | 40.6% (inactive) | 67% (inactive) | 67.3% (inactive) | 17.7% (inactive) | 66.5% (inactive) | 84.8% (inactive) | 59.3% (inactive) | 75.4% (inactive) | 85.1% (inactive)
COc1ccc2c(O)c(/C=C3\N=Nc4nc(C)ccc43)oc2c1CC1CCNCC1 | 67.2% (inactive) | 57.5% (inactive) | 80.8% (inactive) | 64.3% (inactive) | 79.3% (inactive) | 39.2% (inactive) | 43.4% (inactive) | 68.2% (inactive) | 54.1% (inactive) | 78.4% (inactive) | 87.9% (inactive) | 49.3% (inactive) | 19.1% (inactive) | 34.6% (inactive) | -0.196% (active) | 67.4% (inactive) | 90% (inactive) | 55.9% (inactive) | 74.5% (inactive) | 35.4% (inactive)
Nc1nc(CSc2n[nH]c(N)n2)nc(Nc2ccccc2)n1 | 102% (inactive) | 101% (inactive) | 97.8% (inactive) | 106% (inactive) | 103% (inactive) | 95.4% (inactive) | 93.4% (inactive) | 102% (inactive) | 96% (inactive) | 109% (inactive) | 104% (inactive) | 99.1% (inactive) | 104% (inactive) | 105% (inactive) | 114% (inactive) | 93.1% (inactive) | 97.6% (inactive) | 102% (inactive) | 107% (inactive) | 105% (inactive)
CCN(CC)CC(=O)Nc1ccc2ncnc(Nc3ccc(Oc4cccc(F)c4)c(Cl)c3)c2c1 | 74.9% (inactive) | 87.6% (inactive) | 65.6% (inactive) | 80.4% (inactive) | 36.9% (inactive) | 39.5% (inactive) | 64.6% (inactive) | 55.7% (inactive) | 59.7% (inactive) | 68.8% (inactive) | 57% (inactive) | 2.08% (active) | 45.2% (inactive) | 49.3% (inactive) | 43.2% (inactive) | 58.8% (inactive) | 87.2% (inactive) | 83.5% (inactive) | 67.2% (inactive) | -33.8% (active)
O=[N+]([O-])c1ccc2[nH]c3nccc(NCc4cccc(Cl)c4)c3c2c1 | 82.3% (inactive) | 83.9% (inactive) | 77.8% (inactive) | 10.8% (inactive) | 26.8% (inactive) | 92.5% (inactive) | 50.3% (inactive) | 58.8% (inactive) | 76.4% (inactive) | 68.1% (inactive) | 64.6% (inactive) | 79.4% (inactive) | 46.4% (inactive) | 80.2% (inactive) | 66.4% (inactive) | 46.1% (inactive) | 67.3% (inactive) | 71.1% (inactive) | 85.5% (inactive) | 83.4% (inactive)
